Compound activity from PubChem.
Hits are enriched below; roughly 21% of the tested compounds scored in any of these assays.
IL1B secr inh = qHTS for Inhibitors of Inflammasome Signaling: IL-1-beta AlphaLISA Primary Screen. THP-1 LPS/ATP IL-1B secretion, AlphaLISA, 16 h; active compounds read low. activity change, % at 57.5 µM. actives 4.7% (n = 360,000). AID 743279, 2014; in the data active = activity change below about -50%; inconclusive = mostly about -30% to -49%
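THP-1 cells pretreated 1 hr with compounds (up to 57.5 uM final), then stimulated with LPS (250 ng/mL final) plus ATP (1.25 mM final); secreted IL-1B measured by AlphaLISA after 16 hr, decreased signal indicating inhibition.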
TDP1 cell noCPT = qHTS for Inhibitors of human tyrosyl-DNA phosphodiesterase 1 (TDP1): qHTS in cells in absence of CPT | DT40 Tdp1-/- hTDP1 cells, no CPT, ATP luminescence, 48 h | Potency, µM (doses to about 46.2 µM), hits mostly inhibitors | actives 15% (n = 420,000) | AID 686978, 2013; also: nearly all actives have a fitted effect of over 55% in size
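DT40 Tdp1-/-;hTDP1 cells, no CPT (DMSO vehicle only), 400 cells/well; compounds pin-transferred; ≥48 hr, 37 °C; CellTiter-Glo 30 min RT dark, luminescence read.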
ELG1 repair inh = qHTS screen for small molecules that inhibit ELG1-dependent DNA repair in human embryonic kidney (HEK293T) cells expressing luciferase-tagged ELG1. Potency, µM (top dose mostly 46.1 µM), actives largely listed as inhibitors. actives 2.3% (n = 330,000). HEK293T ELG1-luciferase reporter, luminescence, 16 h; DNA damage induced by 5-fluorouridine; also: nearly all actives have a fitted effect of over 55% in size
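DMSO vehicle served as the neutral condition. Each well held 2,000 cells given 5-fluorouridine plus compound; after 16 hr at 37 °C/5% CO2, ONE-Glo was added and luciferase measured 30 min later.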
RORgamma inh = qHTS for inhibitors of ROR gamma transcriptional activity | Nuclear receptor ROR-gamma (Mus musculus), P51450 | Drosophila S2 Gal4-RORgamma UAS-luciferase reporter, 20 h | Potency, µM (series often up to 53.6 µM), hits mostly inhibitors | actives 5.4% (n = 310,000) | AID 2551, 2010; also: nearly all actives have a fitted effect of over 60% in size
Target sequence (P51450 whole entry, looked up, the tested form may be a part): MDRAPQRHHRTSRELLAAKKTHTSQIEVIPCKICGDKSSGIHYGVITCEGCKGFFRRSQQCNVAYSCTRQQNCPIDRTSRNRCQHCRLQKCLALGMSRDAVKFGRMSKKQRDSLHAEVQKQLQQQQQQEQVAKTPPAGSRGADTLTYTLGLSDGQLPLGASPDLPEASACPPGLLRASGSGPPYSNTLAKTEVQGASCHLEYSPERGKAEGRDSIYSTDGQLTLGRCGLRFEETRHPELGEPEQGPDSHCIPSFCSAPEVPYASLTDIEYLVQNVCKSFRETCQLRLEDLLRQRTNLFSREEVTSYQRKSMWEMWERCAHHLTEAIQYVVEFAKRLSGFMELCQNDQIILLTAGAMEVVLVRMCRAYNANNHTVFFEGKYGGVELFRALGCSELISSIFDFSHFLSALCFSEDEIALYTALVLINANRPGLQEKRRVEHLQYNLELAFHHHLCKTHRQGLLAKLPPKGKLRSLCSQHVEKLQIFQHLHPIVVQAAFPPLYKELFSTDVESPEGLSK
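Schneider cells (Drosophila), stable Gal4 DBD–ROR gamma + UAS-luc; 1 hr cmpd preincubation; Cu2+ induction 700 uM final; 20 hr ambient; luminescence.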
TDP1 cell CPT = qHTS for Inhibitors of human tyrosyl-DNA phosphodiesterase 1 (TDP1): qHTS in cells in presence of CPT; actives 12% (n = 420,000); Potency, µM (doses to about 46.2 µM), usual class: inhibitors; chicken DT40 Tdp1-/-;hTDP1 cells + 20 nM CPT, ATP luminescence, 48 h; AID 686979, 2013; also: nearly all actives have a fitted effect of over 55% in size
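Chicken DT40 Tdp1-/- cells stably complemented with human TDP1 were seeded at 400 cells/well in medium containing 20 nM camptothecin, exposed to pin-transferred compounds, and grown at 37 °C for at least 48 hr. Viability was read as ATP luminescence.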
Gal4-VP16 FLuc = VP16 counterscreen qHTS for inhibitors of ROR gamma transcriptional activity. Potency, µM (top dose mostly 53.6 µM), hits mostly inhibitors. Drosophila S2 Gal4-VP16 UAS-luciferase, luminescence, 20 h. AID 2546, 2010. actives 3.5% (n = 310,000);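 also: Gal4-VP16 expression switched on by copper sulfate through the metallothionein promoter; nearly all actives have a fitted effect of over 50% in size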
A number is an active result; i = inactive; ? = inconclusive; nt = no result given; [ ] = another dose, or the depositor's remark. Unless noted, calls follow the shape of the dose curve; as a rule, active = well fitted curve in the direction sought with a large enough effect; inconclusive = small, poorly fitted or top-dose-only effect, or another doubt; inactive = no such curve, though single readings can be large; an effect the other way counts as inactive or inconclusive.

SMILES	IL1B secr inh	TDP1 cell noCPT	ELG1 repair inh	RORgamma inh	TDP1 cell CPT	Gal4-VP16 FLuc
O=C1C=C(Nc2ccc(O)cc2)C(=O)c2ccccc21	i	13µM	?	i	14.6µM	?
Cc1nc(C)c(-c2csc(Nc3ccc(S(N)(=O)=O)cc3)n2)s1	-59	?	?	?	?	i
O=C(NCCCN1CCOCC1)c1ccc2c(c1)N(Cc1ccc(Cl)cc1)C(=O)c1ccccc1S2=O (configuration not stated)	i	?	i	i	?	i
Cc1ccccc1NC(=O)c1[nH]cnc1C(=O)NN	i	i	i	i	i	i
COc1cccc(-c2cnc3c(NC(C)=O)cc(-c4cccc(C(=O)NCCO)c4)cn23)c1	i	?	nt	nt	16.4µM	nt
COc1cc(C2OC(=O)c3ccccc3S2)cc(OC)c1OC (configuration not stated)	i	i	i	i	i	i
O=C(Nc1ccc(C(F)(F)F)cc1)c1csc(-c2ccncc2)n1	?	?	?	i	i	i
CCOc1ccc(S(=O)(=O)N2CCCCC2)cc1NC(=O)CCNC(=O)c1ccco1	i	i	i	nt	i	nt
C#CCOCCOCCOCCNc1nc(N2CCN(C(=O)CCCCCCCCCCNC(=O)Cn3cc(CCCCCN)nn3)CC2)nc(N2CCN(C(=O)CCCCCCCCCCNC(=O)Cn3cc(C[C@@H](C)O)nn3)CC2)n1	-77.4	?	i	nt	?	nt
C/C(=N\NC(=O)c1ccc(O)cc1)c1cccc(NC(=O)c2ccc(Cl)cc2)c1	-97	12µM	nt	nt	?	nt
COc1cc2nc(SCc3ccc(C)cc3)n3nc(CCn4nc(C)cc4C)nc3c2cc1OC	nt	i	nt	nt	i	nt
COc1ccc(C2C=C(c3ccccc3)Nc3nc(NC(=O)/C=C/c4ccc(F)cc4)nn32)cc1 (configuration not stated)	nt	21µM	nt	nt	21µM	nt
CCOc1ccc(Nc2cc(C)c(C#N)c3nc4ccccc4n23)cc1	nt	i	nt	nt	?	nt
CCN(CC)CCCNC(=O)c1cc(-c2ccc3c(c2)OCO3)on1	i	i	?	i	i	i
CC(C)n1nnnc1C1c2ccccc2C(=O)N1Cc1ccco1 (configuration not stated)	i	i	nt	nt	i	nt
Cc1ccc(N2CCN(CC(O)COc3cccc(C)c3)CC2)cc1 (configuration not stated)	i	?	i	i	23.1µM	i
CC1CCCC(C)N1C(=O)COC(=O)c1cccnc1Cl (configuration not stated)	i	i	?	nt	i	nt
COc1ccc(CNCc2ccc(C)cc2)c(OC)c1	i	?	i	i	?	i
COC(=O)c1cc2n(n1)CCN(Cc1ccc(OC)cc1)C2=O	i	i	i	i	i	i
COc1ccc(NC(=O)c2ccc3c(c2)CCN3S(C)(=O)=O)cc1	i	i	nt	nt	i	nt
CC[C@]1(C(=O)OC)[C@H]2C(=O)N(C)C(=O)[C@H]2[C@H]2CN=C(SCc3ccc(C(=O)OC)cc3)N21	i	i	i	nt	?	nt
Cn1cc(/C=N/n2cnc3scc(-c4ccc(Cl)cc4)c3c2=O)c2ccccc21	i	0.82µM	i	i	0.581µM	i
CC1(c2nnnn2-c2ccc3c(c2)OCCO3)CCC(=O)N1C1CC1 (configuration not stated)	i	i	nt	nt	i	nt
CCOc1ccc(CCNc2ncnc3onc(-c4ccc(Cl)cc4)c23)cc1	nt	8.2µM	nt	nt	9.2µM	nt
Cn1cc(S(C)=O)c(=O)c2ccc(F)cc21 (configuration not stated)	nt	i	nt	nt	i	nt
SMILES	IL1B secr inh	TDP1 cell noCPT	ELG1 repair inh	RORgamma inh	TDP1 cell CPT	Gal4-VP16 FLuc
COc1cccc(C(=O)C(=O)N2CCN(C(=O)OCc3ccccc3)CC2)c1	i	?	nt	nt	?	nt
CC1=C(C(=O)N2CCCCCC2)CC(CC(=O)NCc2cccs2)C(=O)N1CCC1=CCCCC1 (configuration not stated)	i	23µM	nt	nt	16µM	nt
CCOc1ccc(Br)cc1C(=O)Nc1ccc(C(=O)NCC(C)C)cc1	i	?	?	i	10.3µM	?
CCN(CC)CCCNC(=O)c1cc(-c2ccc(Cl)cc2)on1	i	23.1µM	i	i	?	i
C=CCOC(=O)C1=C[C@@H](c2ccc(Br)cc2)[C@H](CCCO)[C@@H](OCC)O1	i	?	i	i	?	i
CCCN1C(=O)C(O)(c2c(C)[nH]c3ccccc23)c2ccccc21 (configuration not stated)	i	5.17µM	i	i	5.17µM	i
O=C(COC(=O)C1COc2ccccc2O1)Nc1cccc(S(=O)(=O)N2CCCCC2)c1 (configuration not stated)	i	i	?	i	i	i
COc1ccc(N2CCN(C(=O)c3cc4c(=O)n(Cc5cccs5)ccc4nc3C)CC2)cc1	nt	26µM	nt	nt	?	nt
CCCCN1C(=O)C(CC(=O)NCc2cccc3ccccc23)CC(C(=O)N2CCCCCC2)=C1C (configuration not stated)	-55	?	nt	nt	?	nt
COC(=O)[C@@H]1C=C[C@H](C)[C@H](CCOc2ccccc2)O1	nt	nt	nt	i	nt	i
CCOC(=O)C(=O)c1c(-c2ccc(C)cc2)nc2ccccn12	i	?	i	i	23.1µM	i
O=C(NCc1ccccc1)C1CCN(S(=O)(=O)c2ccc(N3CCCC3=O)cc2)CC1	i	21µM	i	i	i	i
COC(=O)[C@@]12CCCCN1[C@H](c1ccc(-c3ccccc3)c(OC)c1)[C@H]1C(=O)N(C)C(=O)[C@H]12	i	13µM	i	nt	?	nt
CCc1ccc(C2CC3C(CN2S(=O)(=O)c2ccc(C)cc2)[C@@H](O)C[C@@H](c2ccc(CC)cc2)N3S(=O)(=O)c2ccc(C)cc2)cc1 (some centres not stated)	i	?	nt	nt	?	nt
CN1CCN(C(=S)NC(=O)c2cccc(S(=O)(=O)N(C)C)c2)CC1	i	i	i	14.1µM	i	?
COc1ccc(NC(=O)c2ccco2)cc1NC(=O)c1cc(Cl)ccc1OC	nt	i	nt	nt	i	nt
CN=c1nc(-c2ccccc2)n(-c2ccccc2)s1	i	6.5µM	?	nt	4.6µM	nt
Cc1ccc(S(=O)(=O)n2c(CN3CCCC(C)C3)nc3ccccc32)cc1 (configuration not stated)	-51	i	i	i	i	i
COc1ccc(Cl)cc1NC(=O)CCc1nnc2ccc(N3CCN(C)CC3)nn12	i	i	i	i	i	i
